The results in this text go back to PubChem BioAssay (NCATS).

The nature of assay [1]: qHTS for Inhibitors of the Functional Ribonucleoprotein Complex (vRNP) of Lassa (LASV) Arenavirus: LASV Primary Screen - GLuc reporter signal (AID 1347082). Further: nearly all actives have a fitted effect of over 60% in size. On activity change, negative = inhibition: series mostly up to about 57 µM. On the technique in general: In qHTS, concentration-response curves come from the screen itself.
Assay [2] can be described thus: qHTS for Inhibitors of the Functional Ribonucleoprotein Complex (vRNP) of Lassa (LASV) Arenavirus: Viability assay - alamar blue signal for LASV Primary Screen (AID 1347083). Further: nearly all actives have a fitted effect of over 80% in size. On activity change, negative = reduced viability: series mostly up to about 57 µM.
Assay [3] can be described thus: qHTS for Inhibitors of the Functional Ribonucleoprotein Complex (vRNP) of Lymphocytic Choriomeningitis Arenaviruses (LCMV): Viability assay - alamar blue signal for LCMV Primary Screen (AID 1347085). Further: nearly all actives have a fitted effect of over 80% in size. On activity change, negative = lower viability: series mostly up to about 57 µM.

Inconclusive results are not listed. Unmarked numbers belong to inactive results. Active and inactive are the calls of the source. The call rests on the fitted dose curve; tested in HEK293 reporter line. Residues, ends and D or L forms follow the SMILES beside them.
On the % scale 0 is the no-effect control and ±100 the full control effect; potency means the concentration at half of the fitted maximal effect.

Take `N=C(N)N1CCc2ccccc2C1`: the activity change, negative = inhibition in assay [1] was -8.85% [at 5.82 µM]. In addition, the activity change, negative = reduced viability in assay [2] was -0.684% [at 5.82 µM]. The activity change, negative = lower viability in assay [3] was -9.02% [at 5.82 µM].

Take `Cn1c([N+](=O)[O-])cnc1COC(N)=O`: the Potency entry in assay [1], in assay [2] and in assay [3] was “inactive” in each case.

As to `Cc1cccc(C)c1NC(=O)CN(CC(=O)O)CC(=O)O`, the Potency entry in assay [1], in assay [2] and in assay [3] was “inactive” throughout.

In the case of `O=C(O)COc1nn(Cc2ccccc2)c2ccccc12`, the Potency result in assay [1], in assay [2] and in assay [3] was “inactive” each time.

In the case of `CN(C)CCOC(=O)C(c1ccccc1)C1(O)CCCC1` (centres undefined), the Potency entry in assay [1], in assay [2] and in assay [3] was “inactive” each time.

On to `NC(=O)c1ccccc1O`, for which the Potency result in assay [1], in assay [2] and in assay [3] was “inactive” each time.

`Cc1ccc2ccc(Cl)cc2n1`: the Potency entry in assay [1], in assay [2] and in assay [3] was “inactive” throughout.

With `CN1CCN(c2c(F)cc3c(=O)c(C(=O)O)cn4c3c2SCC4)CC1`, the Potency result in assay [1], in assay [2] and in assay [3] was “inactive” each time.

On to `CC(C(=O)O)c1ccc(/C=C2\CCCCC2=O)cc1` (centres undefined), for which the Potency entry in assay [1], in assay [2] and in assay [3] was “inactive” throughout.

Take `O=C(O)[C@@H]1[C@H]2C[C@H]3c4[nH]c5ccccc5c4CCN3C[C@@H]2CC[C@@H]1O`: the Potency result in assay [1], in assay [2] and in assay [3] was “inactive” throughout.

On to `CCCCCCCC/C=C/C(=O)O`, for which the Potency entry in assay [1], in assay [2] and in assay [3] was “inactive” throughout.

Turning to `COc1ccc(/C(C)=C/C(=O)O)c(OC)c1`, the Potency entry in assay [1], in assay [2] and in assay [3] was “inactive” each time.

Take `COC(=O)/C=C\C(=O)OC`: the Potency result in assay [1], in assay [2] and in assay [3] was “inactive” each time.

On to `Cc1c(Nc2ncccc2C(=O)O)cccc1C(F)(F)F`, for which the Potency entry in assay [1], in assay [2] and in assay [3] was “inactive” throughout.

As for `NCCCC[C@H](N[C@@H](CCc1ccccc1)C(=O)O)C(=O)N1CCC[C@H]1C(=O)O`, the Potency result in assay [1], in assay [2] and in assay [3] was “inactive” each time.

As to `COC(=O)c1ccccc1C(=O)c1ccc(OCCN2CCCCC2)cc1`, the Potency result in assay [1], in assay [2] and in assay [3] was “inactive” each time.

With `O=C(O)c1ccc(S(=O)(=O)N(Cl)Cl)cc1`, the Potency result in assay [1], in assay [2] and in assay [3] was “inactive” throughout.

Regarding `Cc1cc(CCCOc2c(C)cc(-c3noc(C(F)(F)F)n3)cc2C)on1`, the Potency entry in assay [1], in assay [2] and in assay [3] was “inactive” throughout.

Consider `NC(CO)(CO)CO`, for which the Potency entry in assay [1], in assay [2] and in assay [3] was “inactive” throughout.

Take `Cc1ccc(C(C)C)c(O)c1`: the Potency result in assay [1], in assay [2] and in assay [3] was “inactive” in each case.

In the case of `Nc1ccc(S(=O)(=O)Nc2ccccn2)cc1`, the Potency entry in assay [1], in assay [2] and in assay [3] was “inactive” throughout.

For `Nc1ncnc2nc[nH]c12`, the Potency result in assay [1], in assay [2] and in assay [3] was “inactive” in each case.

For the molecule `COCCc1ccccn1`, the Potency result in assay [1], in assay [2] and in assay [3] was “inactive” each time.

For the molecule `N[C@@H](CCC(=O)N[C@@H](CS)C(=O)NCC(=O)O)C(=O)O`, the Potency result in assay [1], in assay [2] and in assay [3] was “inactive” in each case.

Turning to `CC1COc2c(N3CCN(C)CC3)c(F)cc3c(=O)c(C(=O)O)cn1c23` (centres undefined), the Potency result in assay [1], in assay [2] and in assay [3] was “inactive” throughout.

In the case of `Cc1cc(CC(=O)O)c(C)n1-c1ccc(Cl)cc1`, the Potency result in assay [1], in assay [2] and in assay [3] was “inactive” in each case.

As to `O=S(=O)(O)c1ccc2nc(-c3ccccc3)[nH]c2c1`, the Potency entry in assay [1], in assay [2] and in assay [3] was “inactive” each time.

In the case of `Cc1nnc(SCC2=C(C(=O)O)N3C(=O)[C@@H](NC(=O)Cn4cnnn4)[C@H]3SC2)s1`, the Potency entry in assay [1], in assay [2] and in assay [3] was “inactive” each time.

Turning to `CCO/C([O-])=N/c1c[n+](N2CCOCC2)no1`, the Potency entry in assay [1], in assay [2] and in assay [3] was “inactive” in each case.

Consider `Cc1cc(C(C#N)c2ccc(Cl)cc2)c(Cl)cc1NC(=O)c1cc(I)cc(I)c1O` (centres undefined), for which the Potency result in assay [1], in assay [2] and in assay [3] was “inactive” in each case.

Take `CCCc1nn(C)c2c(=O)[nH]c(-c3cc(S(=O)(=O)N4CCN(C)CC4)ccc3OCC)nc12`: the Potency result in assay [1], in assay [2] and in assay [3] was “inactive” throughout.

Consider `COc1cc(OC)nc(O[C@H](C(=O)O)C(OC)(c2ccccc2)c2ccccc2)n1`, for which the Potency result in assay [1], in assay [2] and in assay [3] was “inactive” throughout.

Regarding `CCCCCCCC(=O)[O-].CCCCCCCC(=O)[O-].[Zn+2]`, the Potency result in assay [1], in assay [2] and in assay [3] was “inactive” in each case.

Turning to `COc1c(N2C[C@@H]3CCCN[C@@H]3C2)c(F)cc2c(=O)c(C(=O)O)cn(C3CC3)c12`, the Potency entry in assay [1], in assay [2] and in assay [3] was “inactive” throughout.

Turning to `CCOCCn1c(C2CCN(CCc3ccc(C(C)(C)C(=O)O)cc3)CC2)nc2ccccc21`, the Potency entry in assay [1], in assay [2] and in assay [3] was “inactive” throughout.

On to `CC(=O)c1cc2ccccc2s1`, for which the Potency entry in assay [1], in assay [2] and in assay [3] was “inactive” in each case.

On to `CN1CCN(C(=O)C2CCCCC2)CC1`, for which the Potency entry in assay [1], in assay [2] and in assay [3] was “inactive” throughout.

`COc1ccc2cc1Oc1cc3c(cc1OC)CC[N+](C)(C)[C@H]3Cc1ccc(cc1)Oc1c(OC)c(OC)cc3c1[C@@H](C2)[N+](C)(C)CC3`: the Potency entry in assay [1], in assay [2] and in assay [3] was “inactive” each time.

As for `C[C@@H]1O[C@@H](O[C@H]2CC[C@@]3(C)[C@H](CC[C@@H]4[C@H]3C[C@@H](O)[C@]3(C)[C@@H](C5=CC(=O)OC5)CC[C@]43O)C2)C[C@H](O)[C@@H]1O[C@H]1C[C@H](O)[C@H](O[C@H]2C[C@H](O)[C@@H](O)[C@@H](C)O2)[C@H](C)O1` (stereo in doubt), the values for the Potency in assay [1], in assay [2] and in assay [3] were 559 nM (active), 352 nM (active) and 396 nM (active), respectively.

Consider `Cc1cccn2c(=O)c(-c3nnn[nH]3)cnc12`, for which the Potency result in assay [1], in assay [2] and in assay [3] was “inactive” throughout.

With `C/C=C1\[C@H]2C=C(C)C[C@]1(N)c1ccc(=O)[nH]c1C2`, the Potency result in assay [1], in assay [2] and in assay [3] was “inactive” throughout.

Turning to `COC(=O)[C@H](Cc1ccccc1)NC(=O)[C@@H](N)CC(=O)O` (H-Asp-Phe-OMe), the Potency entry in assay [1], in assay [2] and in assay [3] was “inactive” in each case.

Take `CCCCCCOc1ccccc1C(N)=O`: the Potency entry in assay [1], in assay [2] and in assay [3] was “inactive” each time.
